High-throughput results deposited in PubChem by several laboratories.
MEKK3 PB1 HTS: modulators (inhibitors or enhancers) of MEK5 binding to human MEKK3 PB1 domain | Q99759 | bead-based flow cytometry, Alexa488-MEK5 binding to MEKK3; actives lie on both sides; 0 = blocked by unlabeled MEK5, 100 = vehicle | binding response (% of control), % at 10 µM | 290,000 compounds, 1.4% hits | AID 1529;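 active = binding response more than 3 SD above or below the average of its plate-row segment, actives on both sides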;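 note: Alexa488 bead fluorescence after subtracting the streptavidin-only scavenger bead signal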
SKN-1 block: inhibitors of C. elegans SKN-1; C. elegans VP596 Pgst-4::GFP/RFP ratio, acrylamide-induced, 24 h; inhibition, % at 21.8 µM; 360,000 compounds, 0.49% hits;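 active = interference check ratio from 0.5 to 1.5 plus GFP to RFP signal ratio inhibition reaching or exceeding a fixed threshold, cut at about 30% in these data, passing the limit was not always enough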
NRP1-CendR mod: alters CendR peptide binding to human NRP-1; 360,000 compounds, 0.85% hits; O14786; inhibition, % at 25 µM; FAM-RPARPAR peptide binding to NRP-1, fluorescence polarization;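 active = inhibition or corrected inhibition above about 18%, plus a signal ratio from 0.5 to 1.5, limit read from the data, passing the limit was not always enough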
Target sequence (O14786 whole entry, looked up): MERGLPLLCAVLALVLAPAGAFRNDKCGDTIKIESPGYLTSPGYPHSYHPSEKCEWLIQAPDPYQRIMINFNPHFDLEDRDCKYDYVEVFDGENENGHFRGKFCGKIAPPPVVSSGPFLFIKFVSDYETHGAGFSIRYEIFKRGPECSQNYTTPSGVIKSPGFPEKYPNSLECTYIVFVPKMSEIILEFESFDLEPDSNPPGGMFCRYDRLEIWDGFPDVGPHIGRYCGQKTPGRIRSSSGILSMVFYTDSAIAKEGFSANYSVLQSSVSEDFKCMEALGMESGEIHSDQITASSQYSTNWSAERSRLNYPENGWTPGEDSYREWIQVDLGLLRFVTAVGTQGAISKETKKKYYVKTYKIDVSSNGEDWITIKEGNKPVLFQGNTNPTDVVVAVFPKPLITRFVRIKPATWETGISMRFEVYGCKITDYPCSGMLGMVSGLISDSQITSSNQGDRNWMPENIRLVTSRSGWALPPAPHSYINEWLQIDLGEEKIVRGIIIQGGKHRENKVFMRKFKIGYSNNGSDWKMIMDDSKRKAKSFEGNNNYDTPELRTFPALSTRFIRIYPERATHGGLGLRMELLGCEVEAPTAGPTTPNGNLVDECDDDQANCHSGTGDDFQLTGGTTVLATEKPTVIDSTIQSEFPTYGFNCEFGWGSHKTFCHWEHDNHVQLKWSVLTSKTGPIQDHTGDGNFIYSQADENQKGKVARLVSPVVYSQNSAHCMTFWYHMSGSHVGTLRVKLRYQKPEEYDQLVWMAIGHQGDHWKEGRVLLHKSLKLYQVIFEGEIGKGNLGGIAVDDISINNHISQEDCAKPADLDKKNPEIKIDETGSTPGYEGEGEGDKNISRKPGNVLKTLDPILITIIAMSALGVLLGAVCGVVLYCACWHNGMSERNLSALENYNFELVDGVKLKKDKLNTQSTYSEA
MEKK2mut PB1 HTS: signal of MEK5 binding to mutant human MEKK2 PB1 domain | bead flow cytometry, Alexa488-MEK5 binding to MEKK2 mutant | percent response, % at 10 µM | 290,000 compounds, 0.35% hits; in the data active = percent response above about 24%, passing the limit was not always enough
MEKK2wt PB1 HTS: raises or lowers MEK5 binding to wildtype human MEKK2 PB1 domain; bead flow cytometry, Alexa488-MEK5 binding to MEKK2 WT; actives lie on both sides; 290,000 compounds, 1.1% hits; binding response (% of control), % at 10 µM; Q9Y2U5; in the data active = binding response below about 67% or above about 130%
MEKK2wt confirm: raises or lowers MEK5 binding to wildtype human MEKK2, retest | 5,900 compounds, 2.4% hits | shares compounds with MEKK3 PB1 HTS | bead flow cytometry, Alexa488-MEK5 binding to MEKK2 WT; actives lie on both sides | binding response (% of control), % at 10 µM | AID 1892; in the data active = binding response below about 16% or above about 210%; inactive = in between
MEKK2mut-MEK5: signal of MEK5 binding to mutant human MEKK2, retest | shares compounds with MEKK3 PB1 HTS | bead flow cytometry, Alexa488-MEK5 binding to MEKK2 mutant | percent response, % at 10 µM | 5,900 compounds, 2% hits; in the data active = percent response mostly above about 71%, no sharp cut-off; inactive = mostly below about 38%;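 note: higher means compound restores mutant binding toward wildtype level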
MEKK3-MEK5 inh: confirmation of inhibitors of MEK5 binding to human MEKK3 | AID 1894 | 5,900 compounds, 1.8% hits | binding response (% of control), % at 10 µM | bead flow cytometry, Alexa488-MEK5 binding to MEKK3; hits give low values | shares compounds with MEKK3 PB1 HTS;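 active = binding response below 72% of control, or above a set upper limit, though filed actives all read lower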;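 note: 100% = DMSO only wells and 0% = binding blocked by excess unlabeled MEK5; lower values mean stronger disruption of MEK5 binding to MEKK3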
Starred values were filed as active, the others as inactive; nt = not tested or not shown; [ ] = another dose, or the depositor's remark. The list is not random: actives were taken first. Their share in the collection is about 3.2%.

SMILES	MEKK3 PB1 HTS	SKN-1 block	NRP1-CendR mod	MEKK2mut PB1 HTS	MEKK2wt PB1 HTS	MEKK2wt confirm	MEKK2mut-MEK5	MEKK3-MEK5 inh
COc1ccccc1OCCCOc1c(Cl)cc(C)cc1Cl	134*	5	-15	0	108	107	1	105
CCOc1ccccc1-n1nnnc1SCC(=O)N(C)C1CCS(=O)(=O)C1 (stereo not drawn)	nt	-6	6	nt	nt	nt	nt	nt
CCSc1ncc(/C=N/Nc2ccc(Cl)cc2)n1C	97	-9	1	-1	100	nt	nt	nt
O=C(NCCCN1CCOCC1)c1ccco1	100	-5	-10	5	102	nt	nt	nt
O=S(=O)(c1ccc(Cl)cc1)N1CCc2ccccc21	102	69	-227	46*	66	104	3	103
CCN(C(=O)c1cc2c(=O)[nH]c3ccc(C)cc3c2s1)c1ccc(F)cc1	129*	10	6	25	113	95	-2	95
COc1ccc(NC(=O)Nc2nc3c(s2)CCCC3)cc1	136*	7	17	2	109	107	11	105
CC(C)c1cc(C(=O)Nc2cc(Cl)ccc2O)no1	8.0*[inhibitor]	-13	-8	-28	13*[inhibitor]	105	5	110
CCCC[C@@H]1CNC(=O)C(=O)N1CCc1cccc(F)c1	nt	13	-20	nt	nt	nt	nt	nt
CCOC(=O)CSc1nc(=O)n2cc(C)ccc2n1	101	4	-13	-5	95	nt	nt	nt
CCN1CCN(Cc2ccc(NC(=O)c3ccc(C)c(NC(=O)C(=O)c4c[nH]c5ccccc45)c3)cc2C(F)(F)F)CC1	113	21	-12	95*	301*	239*	172*	113
CCOc1ccc(CCNC(=O)COC(=O)CSc2ccccc2C)cc1OCC	102	11	1	7	103	nt	nt	nt
CCOc1ccc(CCN2C(=O)C(=O)N([C@@H](CC(C)C)CN3CCC[C@H]3CN3C(=O)C(=O)NC[C@@H]3Cc3ccccc3)C[C@@H]2Cc2ccc(O)cc2)cc1	nt	13	12	nt	nt	nt	nt	nt
O=C(NCCC1=CCCCC1)c1coc(=O)c(Br)c1	112	7	-2	5	105	nt	nt	nt
CCC1=C(OC(=O)N(CC)CC)N2C(=O)OC(=NCCc3c[nH]c4ccccc34)[C@]2(Cc2ccccc2)[C@H]2C1=CC[C@H]1C(=O)NC(=O)[C@H]12	98	11	-14	3	93	nt	nt	nt
COc1cccc(NC(=O)c2cnc(NS(=O)(=O)c3ccccc3)nc2)c1	nt	-1	1	nt	nt	nt	nt	nt
Cc1c(/C=C2\SC(=O)N(CC(=O)Nc3ccc4c(c3)OCO4)C2=O)c2ccccc2n1C	2.0*[inhibitor]	7	-20	-21	-2.0*[inhibitor]	97	-2	99
Cc1ccc(S(=O)(=O)N2CCN(C(=O)c3ccccn3)CC2)cc1	104	0	11	-6	97	nt	nt	nt
CC(=O)c1ccc(N2CCN(c3ncccn3)CC2)cc1	102	-2	3	-4	99	nt	nt	nt
CC(=O)c1ccc(S(=O)(=O)N2CCN(C(=O)CSc3ccc(C)c(C)c3)CC2)cc1	100	10	-4	-6	95	nt	nt	nt
c1cc2c(cc1C1CCCCC1)c1c3n2CCN=C3CCC1	83	19	1	19	135*	115	8	103
COc1ccc(CN(C)CC2CCCN(CCc3ccccc3C)C2)cc1O (stereo not drawn)	102	-11	-10	8	115	nt	nt	nt
Cc1ccc(S(=O)(=O)c2c(N)n(-c3ccccc3)c3nc4ccccc4nc23)cc1	136*	5	-12	0	102	94	2	92
CC(=O)Nc1cccc(NC(=O)C(=O)c2cn(CC(=O)N3CCCC3)c3ccccc23)c1	nt	6	-13	nt	nt	nt	nt	nt
COc1ccc(S(=O)(=O)N2CCC(C(=O)NCCC(=O)NCc3cccnc3)CC2)cc1	nt	3	8	nt	nt	nt	nt	nt
SMILES	MEKK3 PB1 HTS	SKN-1 block	NRP1-CendR mod	MEKK2mut PB1 HTS	MEKK2wt PB1 HTS	MEKK2wt confirm	MEKK2mut-MEK5	MEKK3-MEK5 inh
COC(=O)Cn1c(N2CCCC2)nc2c1c(=O)n(C)c(=O)n2C	112	-24	-1	30*	115	101	-3	101
CCOc1ccccc1CNC(=O)C1CCN(c2nc3ccccc3o2)CC1	nt	9	11	nt	nt	nt	nt	nt
Cc1c(N(C)S(=O)(=O)c2ccc(Cl)c(C(=O)N3CCC(C(N)=O)CC3)c2)c(=O)n(-c2ccccc2)n1C	nt	-2	-3	nt	nt	nt	nt	nt
O=C1NCN(c2ccccc2)C12CCN(CCCC(c1ccc(F)cc1)c1ccc(F)cc1)CC2	113	6	-2	25*	207*	165	50	106
CCn1c(=O)cc(SCC(=O)N(C)Cc2ccccc2)c2ccccc21	110	-5	1	3	109	nt	nt	nt
Nn1c(SCC(=O)Nc2ccc(N3CCOCC3)cc2)nnc1-c1ccccc1F	nt	-15	-2	nt	nt	nt	nt	nt
COc1ccc(NC2CCCN(C(=O)c3ccccc3C(F)(F)F)C2)cc1 (stereo not drawn)	102	18	7	2	100	nt	nt	nt
CC(=O)Nc1csc2ccccc12	99	1	18	-1	96	nt	nt	nt
CC(C)c1ccc(NC(=O)c2snc3ccc(Cl)cc23)cc1	130*	7	-2	-1	105	103	-3	107
CCCS(=O)(=O)NC(=O)C1(C)CCCN(C(=O)c2ccccc2OC(F)(F)F)C1 (stereo not drawn)	nt	5	-1	nt	nt	nt	nt	nt
CNC(=O)/C=C/c1cccc(C(F)(F)F)c1	73*[inhibitor]	8	9	-1	90	99	0	101
Cc1cc2nc(C(C)(C)C)c(Cc3ccccc3)n2c(C)c1Br	nt	-5	-12	nt	nt	nt	nt	nt
CC(C)CNCC(=O)N1c2ccccc2Sc2ccccc21	2.0*[inhibitor]	2	8	-42	1.0*[inhibitor]	71	-9	91
Cc1cn2c(N)c(C=C3C=C(Cl)C(=O)C(Cl)=C3)c(=O)nc2s1	94	-10	-35	-76	50*[inhibitor]	99	-14	103
Cc1nc(-c2ccccn2)nc(SCC(=O)c2ccc(F)cc2)c1Cl	134*	-12	-9	31	113	103	-1	97
N#CC1=C(N)OC(c2ccccc2)=C(C#N)C1c1ccc2c(c1)OCO2 (stereo not drawn)	133*	-15	0	6	122	103	4	92
CC1=C(C)Cc2c(OC(=O)c3ccccc3)ccc(OC(=O)c3ccccc3)c2C1	42*[inhibitor]	nt	nt	8	51	101	2	98
